Inconclusive results are not listed. Some structures have more than one record in an assay (separate samples or runs), and their calls can disagree. Calls of active or inactive are those of the source. Unless noted, the call rests on the fitted dose curve; in most records, active means well fitted curve in the direction sought with a large enough effect in the repeat runs; inconclusive means weak or mixed curves; inactive means no such curve, though single readings can be large; an effect the other way counts as inactive or inconclusive.

A short description of assay [1]: qHTS assay to identify small molecule agonists of the peroxisome proliferator-activated receptor delta (PPARd) signaling pathway - cell viability counter screen (AID 743211). Further: nearly all actives have a fitted effect of over 55% in size. In short, it runs like this: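 Following 5 h plating at 37 C and 5% CO2, PPARd UAS-bla HEK293H cells took up test compounds for 17 h. Viability was quantified by luminescence 30 min after CellTiter-Glo addition at room temperature.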
A general note: Quantitative high-throughput screening tests each substance at several concentrations.

Assay [2] can be described thus: qHTS assay to identify small molecule antagonists of the peroxisome proliferator-activated receptor delta (PPARd) signaling pathway - cell viability counter screen (AID 743213). Further: nearly all actives have a fitted effect of over 50% in size. In short, it runs like this: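 PPARd-bla HEK293H cells (3000/well) got compound plus 300 nM L165041 agonist for 17 h at 37 C. Viability in the same wells came from CellTiter-Glo luminescence after 30 min at room temperature.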

Assay [3] deals with Bile acid receptor (Homo sapiens) (UniProt Q96RI1). Put plainly: qHTS assay to identify small molecule antagonists of the farnesoid-X-receptor (FXR) signaling pathway (AID 743217; active means well fitted inhibition curve with a large enough effect in the signal ratio in the repeat runs, not every such curve was filed as active; the % refers to the signal ratio). The method in brief: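 Beta-lactamase reporter under UAS control in HEK 293T cells; compound exposure 16 h at 37 °C in the presence of chenodeoxycholic acid (50 uM final); signal from B/G FRET substrate after 2 h at room temperature.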
Sequence of Bile acid receptor (Homo sapiens) (Q96RI1 whole entry, looked up): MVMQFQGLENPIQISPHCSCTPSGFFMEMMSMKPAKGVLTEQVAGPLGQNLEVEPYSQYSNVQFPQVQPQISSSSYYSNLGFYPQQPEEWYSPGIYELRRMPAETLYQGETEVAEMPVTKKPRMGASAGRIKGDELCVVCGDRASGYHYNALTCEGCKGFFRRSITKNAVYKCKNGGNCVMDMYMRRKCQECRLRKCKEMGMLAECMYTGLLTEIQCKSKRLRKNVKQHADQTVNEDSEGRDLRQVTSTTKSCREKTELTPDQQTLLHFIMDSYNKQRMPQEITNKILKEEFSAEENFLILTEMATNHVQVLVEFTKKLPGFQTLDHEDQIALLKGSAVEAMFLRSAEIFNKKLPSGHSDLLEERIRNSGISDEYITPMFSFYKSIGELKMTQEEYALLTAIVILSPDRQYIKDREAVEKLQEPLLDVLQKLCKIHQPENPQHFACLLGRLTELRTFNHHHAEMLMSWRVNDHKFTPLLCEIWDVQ

Assay [4] is described as follows: qHTS assay to identify small molecule agonists of the farnesoid-X-receptor (FXR) signaling pathway - cell viability counter screen (AID 743218). Further: nearly all actives have a fitted effect of over 45% in size. In short, it runs like this: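 In GeneBLAzer FXR-UAS-bla HEK 293T cells, compounds act for 16 h at 37 C. Cell viability is then scored in the reporter wells by CellTiter-Glo, 30 min at RT, luminescence.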
For assay [5], the target named is Bile acid receptor (Homo sapiens) (UniProt Q96RI1). Put plainly: qHTS assay to identify small molecule agonists of the farnesoid-X-receptor (FXR) signaling pathway (AID 743220; active means well fitted activation curve with a large enough effect in the signal ratio in the repeat runs, not every such curve was filed as active; the % refers to the signal ratio). In short, it runs like this:
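Beta-lactamase reporter under UAS control in GeneBLAzer FXR HEK 293T cells (5000/well) measured with LiveBLAzer FRET substrate after 2 h at room temperature. Compound exposure lasted 16 h at 37C.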

A short description of assay [6]: qHTS assay to identify small molecule antagonists of the farnesoid-X-receptor (FXR) signaling pathway - cell viability counter screen (AID 743221; active means well fitted cell-killing curve with a large enough effect in the repeat runs, not every such curve was filed as active; further: nearly all actives have a fitted effect of over 50% in size). In short, it runs like this: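 Compound effects on cell number were measured as CellTiter-Glo luminescence in HEK 293T cells expressing FXR-UAS-bla, after 16 h at 37 C with 50 uM CDCA (final).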
Assay [7] concerns the target Vitamin D3 receptor (Homo sapiens) (UniProt P11473). Put plainly: qHTS assay to identify small molecule agonists of the vitamin D receptor (VDR) signaling pathway (AID 743222; calls by dose curve). In short, it runs like this:
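Agonist activity measured in VDR-bla reporter cells. Exposure 16 h, 37C, 5% CO2; detection by B/G FRET substrate, 2 h RT.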

Assay [8] has the same target. The experiment in a line: qHTS assay to identify small molecule antagonists of the vitamin D receptor (VDR) signaling pathway (AID 743223; active means well fitted inhibition curve with a large enough effect in the signal ratio in the repeat runs, not every such curve was filed as active; the % refers to the signal ratio). The method in brief:
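Beta-lactamase activity in VDR-bla cells is measured by FRET substrate fluorescence (2 h, room temperature) after cells spend 16 h at 37C with test compound and 3 nM final 1alpha,25-dihydroxyvitamin D3.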

The nature of assay [9]: qHTS assay to identify small molecule agonists of the vitamin D receptor (VDR) signaling pathway - cell viability counter screen (AID 743224). Further: series mostly up to about 63 µM; nearly all actives have a fitted effect of over 50% in size. The method in brief:
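VDR-bla cell line, quantitative HTS format; 16 h compound incubation (37C, 5% CO2); ATP-based CellTiter-Glo luminescence measured in the reporter assay wells.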

A short description of assay [10]: qHTS assay to identify small molecule antagonists of the vitamin D receptor (VDR) signaling pathway - cell viability counter screen (AID 743225). Further: nearly all actives have a fitted effect of over 50% in size. The method in brief:
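In this counter screen, VDR-bla HEK 293T cells receive test compound plus 3 nM final calcitriol for 16 h at 37C. Room-temperature steps of 2 h with the beta-lactamase substrate, then 30 min with CellTiter-Glo, precede the luminescence read.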

The nature of assay [11]: qHTS assay to identify small molecule agonists of the NFkB signaling pathway - cell viability counter screen (AID 1159515; calls by dose curve; further: series mostly up to about 61 µM; nearly all actives have a fitted effect of over 55% in size). In short, it runs like this:
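Viability in NFkB-bla ME-180 cells was measured by CellTiter-Glo luminescence, 30 min room temperature, in wells already treated 5 hr with compounds and read for reporter FRET.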

Assay [12] is described as follows: qHTS assay to identify small molecule agonists of the endoplasmic reticulum stress response signaling pathway (AID 1159516; active means well fitted activation curve with a large enough effect in the signal ratio in the repeat runs, not every such curve was filed as active; the % refers to the signal ratio). The method in brief:
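ER stress element reporter (bla) in HeLa. 1,500 cells/well, overnight attachment; 5 hr compound; 2 hr RT substrate; dual-emission fluorescence.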

Assay [13] in a line: qHTS assay to identify small molecule agonists of the endoplasmic reticulum stress response signaling pathway - cell viability counter screen (AID 1159517; calls by dose curve). The method in brief: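 Counter-screen wells were identical to the reporter wells. Cells were plated at 1,500 per well and dosed for 5 hr, then read for luminescence 30 min after CellTiter-Glo addition.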
For assay [14], the target named is Nuclear receptor ROR-gamma (Homo sapiens) (UniProt P51449). The experiment in a line: qHTS assay to identify small molecule antagonists of the retinoid-related orphan receptor gamma (ROR-gamma) signaling pathway (AID 1159521; further: nearly all actives have a fitted effect of over 50% in size; further: potency means the concentration at half of the fitted maximal effect). In short, it runs like this:
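Screening format: cell-based luciferase reporter in CHO cells with doxycycline-inducible RORγ. Compound pre-exposure lasts 2 h, doxycycline is 1 uM final, induction runs 16 h at 37 C, and ONE-Glo luminescence is read.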

The nature of assay [15]: qHTS assay to identify small molecule agonists of the AP-1 signaling pathway - cell viability counter screen (AID 1159525; calls by dose curve; further: nearly all actives have a fitted effect of over 55% in size). In short, it runs like this: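 AP-1-bla ME-180 cells in Opti-MEM with 0.5% dialyzed FBS, compound exposure 5 h at 37 C in 15-point titration. Viability read in the same wells as ATP content by CellTiter-Glo luminescence, normalised to tetra-n-octylammonium bromide and DMSO controls.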

Assay [16] in a line: qHTS assay to identify small molecule agonists of the AP-1 signaling pathway (AID 1159526; calls by dose curve).
The target in assay [17] is Peroxisome proliferator-activated receptor delta (Homo sapiens) (UniProt Q03181). Put plainly: qHTS assay to identify small molecule agonists of the peroxisome proliferator-activated receptor delta (PPARd) signaling pathway (AID 743212; calls by dose curve). In short, it runs like this: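 Quantitative high-throughput agonist screen in a HEK293H beta-lactamase reporter line under UAS control. Compounds in DMSO, at 37 C. Fluorescence read after 2 h with FRET substrate at room temperature.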
Sequence of Peroxisome proliferator-activated receptor delta (Homo sapiens) (Q03181 whole entry, looked up): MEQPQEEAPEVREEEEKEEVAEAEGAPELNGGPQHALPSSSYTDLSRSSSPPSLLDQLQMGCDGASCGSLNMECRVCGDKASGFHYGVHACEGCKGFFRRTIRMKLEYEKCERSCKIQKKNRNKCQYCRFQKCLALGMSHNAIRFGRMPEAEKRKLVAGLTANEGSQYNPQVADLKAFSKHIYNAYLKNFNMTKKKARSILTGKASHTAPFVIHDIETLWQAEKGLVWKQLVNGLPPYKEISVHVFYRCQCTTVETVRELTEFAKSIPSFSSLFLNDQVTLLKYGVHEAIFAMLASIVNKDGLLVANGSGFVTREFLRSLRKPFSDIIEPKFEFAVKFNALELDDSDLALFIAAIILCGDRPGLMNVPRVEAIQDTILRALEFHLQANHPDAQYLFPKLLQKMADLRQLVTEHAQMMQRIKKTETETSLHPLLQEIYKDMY

The target is the same in assay [18]. The experiment in a line: qHTS assay to identify small molecule antagonists of the peroxisome proliferator-activated receptor delta (PPARd) signaling pathway (AID 743215; active means well fitted inhibition curve with a large enough effect in the signal ratio in the repeat runs, not every such curve was filed as active; the % refers to the signal ratio;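 further: cells stimulated with agonist L165041 at 300 nM final during compound exposure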; further: potency means the concentration at half of the fitted maximal effect). In short, it runs like this: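 Antagonist-mode beta-lactamase reporter screen: HEK293H cells with UAS-bla under PPARd control, stimulated by 300 nM L165041 (final) alongside test compound for 17 h at 37 C, then FRET fluorescence after 2 h substrate incubation.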

Assay [19] can be described thus: qHTS assay to identify small molecule antagonists of the retinoid-related orphan receptor gamma (ROR-gamma) signaling pathway - cell viability counter screen (AID 1159520). Further: nearly all actives have a fitted effect of over 50% in size. In short, it runs like this: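 Tet-on ROR gamma CHO cells were given compounds for 2 hr, then doxycycline hyclate at 1 uM final, and incubated 16 hr at 37 C. Viability was measured as ATP content by CellTiter-Glo luminescence.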

Sequence of Vitamin D3 receptor (Homo sapiens) (P11473 whole entry, looked up): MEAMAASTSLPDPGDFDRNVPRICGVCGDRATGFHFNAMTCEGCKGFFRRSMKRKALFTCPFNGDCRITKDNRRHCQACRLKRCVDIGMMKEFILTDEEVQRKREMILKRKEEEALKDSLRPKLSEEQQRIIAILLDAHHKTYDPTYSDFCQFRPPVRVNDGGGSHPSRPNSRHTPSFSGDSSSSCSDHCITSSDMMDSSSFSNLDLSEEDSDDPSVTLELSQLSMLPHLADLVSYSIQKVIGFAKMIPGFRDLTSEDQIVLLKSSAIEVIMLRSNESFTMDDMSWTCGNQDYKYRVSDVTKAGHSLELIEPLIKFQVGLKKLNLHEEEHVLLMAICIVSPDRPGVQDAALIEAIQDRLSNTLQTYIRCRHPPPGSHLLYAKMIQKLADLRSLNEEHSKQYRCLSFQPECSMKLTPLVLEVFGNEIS

For the compound `CC(Oc1ccc(Cl)cc1Cl)C(=O)O` (stereo unspecified), the compound was classed as inactive in assay [1], in assay [2], in assay [3], in assay [4], in assay [5] and in assay [6]. Further, the result in [7], in assay [8], in assay [9], in [10], in assay [11] and in assay [12] was inactive. Further, the call in assay [13] was inactive. Further, the Potency result in [14], in assay [15] and in assay [16] was “inactive” in each case.

Turning to `Nc1ccc(Oc2ccc(N)cc2)cc1`, the result in [1], in assay [17], in assay [2], in assay [4], in assay [6] and in [9] was inactive. Moreover, the outcome in assay [10], in [11], in assay [12] and in assay [13] was inactive. Further, the Potency result in assay [18], in assay [14], in assay [15] and in assay [16] was “inactive” in each case.

For `O=C(O)c1ccccn1`, the result in assay [1], in assay [2], in assay [4], in [6], in assay [9] and in [10] was inactive. Further, the compound was called inactive in [11], in assay [12] and in assay [13]. In addition, the Potency entry in [14] and in assay [16] was “inactive” in each case.

`O=C(NC(=O)c1c(F)cccc1F)Nc1cc(Cl)c(OC(F)(F)C(F)C(F)(F)F)cc1Cl` (stereo unspecified): the compound was called inactive in [1], in assay [2], in assay [3], in assay [4], in assay [5] and in assay [6]. For the same compound, the compound was classed as inactive in [7], in assay [8], in assay [9], in assay [10], in assay [11] and in assay [12]. Also, the outcome in [13] was inactive. Further, the Potency result in assay [14] is “inactive”.

`O=NN1CCCC1`: the compound was classed as inactive in assay [1], in [17], in [2], in assay [3], in assay [5] and in [6]. In addition, the compound was classed as inactive in assay [7], in assay [8], in assay [9], in assay [10], in [11] and in assay [13]. The Potency entry in assay [18], in assay [19] and in assay [16] was “inactive” in each case. The Potency in [14] is 10.1 µM (active) and inactive.

Regarding `CCCCCCCCCCCC#N`, the result in assay [1], in assay [17], in assay [2], in [3], in assay [4] and in assay [5] was inactive. In addition, the compound was called inactive in [6], in assay [7], in [8], in assay [9], in assay [10] and in [11]. Besides, the call in assay [13] was inactive. In addition, the Potency entry in assay [18], in [19], in assay [14], in assay [15] and in [16] was “inactive” in each case.

For `CC(Br)C(=O)O` (stereo unspecified), the outcome in [1], in [17], in assay [2], in assay [4], in assay [6] and in assay [7] was inactive. Moreover, the result in [8], in assay [9], in assay [10], in assay [11] and in assay [13] was inactive. Besides, the Potency entry in assay [18], in assay [19], in assay [14] and in assay [16] was “inactive” each time.

As for `CCN(CC)c1ccccc1`, the result in assay [1], in assay [2], in assay [3], in [4], in [5] and in [6] was inactive. Also, the outcome in [7], in assay [8], in assay [9], in [10], in assay [11] and in assay [13] was inactive. Moreover, the Potency entry in assay [19], in assay [14], in assay [15] and in assay [16] was “inactive” each time.

In the case of `ClCc1cccnc1`, the outcome in assay [1], in assay [17], in assay [2], in [3], in assay [4] and in [5] was inactive. Moreover, the outcome in assay [6], in [7], in [8], in [9], in [10] and in [11] was inactive. Moreover, the call in assay [13] was inactive. Also, the Potency entry in assay [18], in assay [19], in [14], in assay [15] and in assay [16] was “inactive” in each case.

With `COc1ccc2c3c1O[C@H]1[C@@H](O)C=C[C@H]4[C@@H](C2)N(C)CC[C@@]341`, the compound was classed as inactive in [1], in assay [17], in assay [2], in [3], in [4] and in assay [5]. In addition, the compound was classed as inactive in [6], in assay [7], in assay [8], in assay [9], in [10] and in assay [11]. In addition, the outcome in assay [12] and in [13] was inactive. The Potency was 42.6 µM (active) in [18]; 60.1 µM (active) and inactive in assay [14]. For the same compound, the Potency result in assay [19] and in assay [16] was “inactive” in each case.

The values above are taken from PubChem BioAssay (Tox21).
